In PubChem BioAssay AID1626 (SRMLSC, 2009):
Screen size: about 220,000 compounds; about 2,000 (0.91%) were called active. About 2% were inconclusive and are not listed. A selection follows. Entries with a potency or affinity are not part of this list. Unmarked numbers belong to inactive results. No stated cut-off is given here; in the data, inconclusive means inhibition above about 80% without an active follow-up result; inactive means below that; test concentration not stated here.

assay: M. tuberculosis H37Rv growth inhibitors, H37Rv strain (AID 1626); details: active compounds read high, concentration not given here;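 further: bacteria incubated seven days before Alamar blue readout; 0% = bacteria only wells and 100% = bacteria with antibiotic wells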

Row | Compound | inhibition
1 | CCNc1ccc(C(=O)OCC)cc1NC(=O)c1cc(S(=O)(=O)N2CCOCC2)ccc1C | 0.89%
2 | O=C(CN1CC(=O)Oc2ccccc21)NCc1ccco1 | 0.53%
3 | CCc1cc(-c2n[nH]c(C)c2-c2nc(C)cs2)c(O)cc1OC | 4.46%
4 | Cc1nn(Cc2ccccc2)c(Cl)c1C(=O)NC1CCCc2ccccc21 (stereo not drawn) | 12.6%
5 | CCCNC(=O)C1CC(=O)N(c2ccc(OCC(=O)Nc3cc(C)cc(C)c3)cc2)C1 (stereo not drawn) | -2.31%
6 | CCOC(=O)COc1ccccc1/C=C\[N+](=O)[O-] | 11.3%
7 | O=[N+]([O-])/C=C/c1c(OCc2ccccc2)ccc2ccccc12 | 42%
8 | O=C(CSc1nnc(Cc2cc(=O)[nH]c(=O)[nH]2)n1-c1ccc(Cl)cc1)NC1CCCC1 | -1.17%
9 | COc1ccc(OC)c(C2C=C(c3ccc(C)c(C)c3)Nc3nnnn32)c1 (stereo not drawn) | 6.69%
10 | COc1cccc(C2=CC(c3ccc(OC)c(OC)c3OC)n3nnnc3N2)c1 (stereo not drawn) | -9.14%
11 | COc1ccc(C(=O)N(C)C2CCN(C)CC2)cc1S(=O)(=O)Nc1cc(Cl)ccc1Cl | -15.1%
12 | Cc1nc(=S)c2c([nH]1)-c1ccccc1CC21CCCCC1 | 6.17%
13 | Cc1ccc(C(=O)N/N=C/c2nc3ccccc3n2C)cc1 | 62.7%
14 | Cn1c(/C=N/O)nc2ccccc21 | -6.75%
15 | Cc1ccc2cc(/C=N/NC(=O)c3ccccc3[N+](=O)[O-])c(Cl)nc2c1 | -0.86%
16 | Cc1nn(CC(=O)Nc2ccccn2)c(C)c1[N+](=O)[O-] | -1.31%
17 | Cc1ccc(NC(=O)COc2ccc(/C=C3/SC(=Nc4ccccc4)N(Cc4cccnc4)C3=O)cc2)cc1 | 2.56%
18 | CCOc1ccc(/C=C2/Sc3ccc(C(=O)N4CCN(C(=O)c5ccco5)CC4)cc3N(C)C2=O)cc1OC | -1.76%
19 | CCOc1cc(/C=C2/SC(=Nc3ccccc3)N(Cc3cccnc3)C2=O)ccc1OCC#N | -1.44%
20 | CN1C(=O)/C(=C/c2ccccc2Cl)Sc2ccc(C(=O)NCc3cccnc3)cc21 | 34.2%
21 | COc1cccc(C(=O)NCc2cccnc2)c1 | -9.43%
22 | COc1ccc(C(=O)NCc2cccnc2)cc1OC | -4.7%
23 | COc1ccc(N(C(=O)Nc2ccc(Cl)cc2)C2=NCCC2)cc1 | -4.11%
24 | CCCN(CCC)CCCNC(=S)Nc1ccc2nc(N3CCN(C)CC3)cc(C)c2c1 | -1.09%

Row | Compound | inhibition
25 | CCN(CC)C(NC(=O)Cc1ccccc1)C(Cl)(Cl)Cl (stereo not drawn) | -7.35%
26 | O=c1[nH]c(-c2ccccc2)nc2sc(-c3ccccc3)cc12 | 0.66%
27 | c1ccc(-c2nc3ccccc3[nH]2)nc1 | -3.79%
28 | O=c1[nH]c(-c2ccccn2)cc2ccccc12 | -4.45%
29 | c1ccc(-c2nc3cc4ccccc4cc3[nH]2)nc1 | -3.91%
30 | Cc1sc2nc(-c3ccncc3)[nH]c(=O)c2c1-c1ccccc1 | -3.4%
31 | Cc1sc2nc(-c3ccccc3)[nH]c(=O)c2c1-c1ccccc1 | -4.26%
32 | O=c1[nH]c(-c2cccnc2)nc2sc(-c3ccccc3)cc12 | 6.5%
33 | O=c1[nH]c(-c2ccncc2)nc2ccccc12 | -5.72%
34 | O=[N+]([O-])c1cc(C(F)(F)F)ccc1NCCCN1CCOCC1 | 7.61%
35 | COc1cc(C(=O)Nc2cc(C)cc(C)c2)c(-n2cnnn2)cc1OC | 5.79%
36 | CCC(C)OC(=O)C1=C(C)O[C@]23OC(N)=C(C#N)[C@]12C(=O)c1ccccc13 (stereo partly drawn) | 3.72%
37 | Clc1ccc(-c2ccn[nH]2)cc1 | 58.5%
38 | COC(=O)c1ccc(NS(=O)(=O)c2ccc3c(c2)oc(=O)n3C)cc1 | -7.58%
39 | CCOC(=O)C1CCN(c2nc(C)cc(C)c2C#N)CC1 | 2.49%
40 | Cn1c(SC2=CS(=O)(=O)c3ccccc32)nc2ccccc21 | 54.9%
41 | Cc1cc(C)nc(SC2=CS(=O)(=O)c3ccccc32)n1 | 3.84%
42 | CCOC(=O)c1sc(NC(=O)CSc2nncn2C)nc1C | 4.68%
43 | O=C(c1ccc(N2C(=O)C3C4c5ccccc5C(c5ccccc54)C3C2=O)cc1)N1CCOCC1 (stereo not drawn) | -4.29%
44 | COC(=O)c1sc(OC)cc1OCc1ccc(C)cc1 | -1.7%
45 | COc1ccccc1NC(=O)c1ccc([N+](=O)[O-])cc1[N+](=O)[O-] | 3.09%
46 | CCC(NC(=O)c1ccc([N+](=O)[O-])cc1[N+](=O)[O-])c1ccccc1 (stereo not drawn) | -5.13%
47 | CCSc1ccc(-c2nn(-c3ccccc3)cc2/C=C(/C#N)C(=O)NCCCOC)cc1 | -5.12%
48 | O=C(NCCCn1ccnc1)c1cn(-c2ccccc2)nc1-c1ccc(F)cc1 | 4.17%

Row | Compound | inhibition
49 | N#C/C(=C\c1ccc([N+](=O)[O-])cc1)C(=O)NCCCn1ccnc1 | 3.27%
50 | CCCSc1ccc(-c2nn(-c3ccccc3)cc2/C=C(/C#N)C(=O)NCCCOC)cc1 | -7.18%
51 | CSCCC(NS(=O)(=O)c1ccc(Cl)cc1)C(=O)OCC(=O)c1c(C)[nH]c2ccccc12 (stereo not drawn) | -2.72%
52 | C/C=C(\C)C(=O)N1CC2(CC(c3cccc(NC(=O)CC(c4ccccc4)c4ccccc4)c3)=NO2)C[C@H]1C(N)=O (stereo partly drawn) | 4.13%
53 | COc1ccccc1C(=O)C1CCCN(C(=O)CCC(=O)c2ccccc2)C1 (stereo not drawn) | 4.79%
54 | O=C(CNc1cccc2ccccc12)N/N=C/C=C/c1ccco1 | -2.95%
55 | CCOC(=O)c1c(C)n(-c2ccc(C)cc2)c2ccc(OCC(O)CNCC3CCCO3)cc12 (stereo not drawn) | 0.55%
56 | CCOC(=O)c1c(C)n(-c2ccc(C)cc2)c2ccc(OCC(O)CN3CCN(C)CC3)cc12 (stereo not drawn) | -2.8%
57 | Cc1cccc(N(C(=O)C(F)(F)F)C(C(=O)NC2CCCCC2)c2cccs2)c1 (stereo not drawn) | -0.05%
58 | Cc1ccc(-c2csc(NC(=O)/C=C/c3cccs3)n2)cc1C | 51.8%
59 | O=C(/C=C/c1cccs1)Nc1nc(-c2ccccc2)cs1 | -0.14%
60 | Cc1cccc(NC(=O)/C=C/c2cccs2)n1 | -10.1%
61 | O=C(/C=C/c1cccs1)Nc1nccs1 | -4.27%
62 | Cn1nc(C(=O)Nc2sccc2C(N)=O)ccc1=O | -1.96%
63 | COc1ccc2oc(=O)c(C(=O)N3CCN(c4ccccc4C)CC3)cc2c1 | -3.36%
64 | N#C/C(=C\c1sc(N2CCOCC2)nc1-c1ccccc1)C(=O)Nc1cccc2ccccc12 | 49.2%
65 | O=C(N/N=C/c1sc(N2CCOCC2)nc1-c1ccccc1)c1ccccc1F | -7.96%
66 | COC(=O)c1ccc(-n2nnnc2SCc2nn[nH]n2)cc1 | -5.62%
67 | Cn1c(N)c(C(=O)CSc2ncn[nH]2)c(=O)n(C)c1=O | -13.1%
68 | Cc1nn2c(NCCCN(C)C)c3c(nc2c1-c1ccccc1)CCCC3 | 10.8%
69 | COc1ccc(Nc2c3c(nc4c(-c5ccccc5)c(C)nn24)CCC3)cc1 | 13.4%
70 | Cc1nn2c(NCCN(C)C)c3c(nc2c1-c1ccccc1)CCC3 | -3.03%
71 | Cc1nn2c(Nc3ccccc3)c3c(nc2c1-c1ccccc1)CCC3 | 7.77%
72 | COc1ccc(C(C)=O)cc1CSc1nnc(-c2ccncc2)n1C | -2.28%

Row | Compound | inhibition
73 | Cn1c(-c2csc(-c3cccc(C(F)(F)F)c3)n2)n[nH]c1=S | 3.67%
74 | Cc1ccc(C(=O)NCCSC2CCCCC2)cc1S(=O)(=O)Nc1ccccc1 | -1.4%
75 | O=C(NCc1cccnc1)C(C(=O)c1ccc(F)cc1)n1ccccc1=O (stereo not drawn) | -8.48%
76 | CCC(=O)NCCc1nc2ccccc2n1CC(=O)c1ccccc1 | -2.01%
77 | C=CCn1c(=O)c2ccccc2n2c(SCC(=O)c3ccccc3)nnc12 | 6.67%
78 | CN(C)CCOc1ccc(/C(=C(/CCCl)c2ccccc2)c2ccccc2)cc1 | 59.6%
79 | CCN(CC)CCOc1ccc(/C(=C(/Cl)c2ccccc2)c2ccccc2)cc1 | 41%
80 | CCCC(=O)Nc1ccc(C(=O)n2nnc3ccccc32)cc1 | -6.7%
81 | COc1ccccc1N1CCN(c2cc(=O)n(Cc3ccc(F)cc3)c(=O)[nH]2)CC1 | 12.4%
82 | O=S(=O)(c1cccs1)N1CCN(c2ccc(O)cc2)CC1 | -12.2%
83 | Cc1ccc(CN(Cc2ccco2)C(=S)NCC(=O)NC2CC2)cc1 | 5.98%
84 | CCOC(=O)c1c(-c2ccccc2)csc1NC(=S)NC | 18.6%
85 | CCOc1ccccc1C(=O)Nc1nnc(CC)s1 | -4.9%
86 | CCc1nnc(NS(=O)(=O)c2ccc(NC(=O)c3cc4ccccc4oc3=O)cc2)s1 | 61.4%
87 | CCc1nnc(NC(=O)c2cc(C)nc3ccccc23)s1 | -1.08%
88 | Cc1nc2ccc(NC(=O)c3ccc4ccccc4n3)cc2s1 | -4.06%
89 | Cc1sc(NC(=O)c2cc3ccccc3oc2=O)c(C(=O)OC(C)C)c1-c1ccccc1 | -5.1%
90 | CCc1nnc(NC(=O)c2ccc(OC)cc2)s1 | 2.91%
91 | O=C(Nc1ccccc1)c1ccc2ccccc2n1 | 8.34%
92 | CN(C)CCCN(Cc1ccccc1)C(=S)Nc1ccc(OC(F)F)cc1 | 4.19%
93 | Cc1cc(C)n(-c2nc3ccccc3nc2Nc2ccc3c(c2)OCO3)n1 | 13.5%
